A selection: hits, their analogues and other compounds. The true share with any hit is near 4.6%.
Tau FP inhib: tau fibrillization inhibition (FP); P10636; K18 P301L tau heparin fibrillization, Alexa594 FP, 6 h; Potency, µM (titrated, usually from 57.7 µM), usual class: inhibitors; 280,000 compounds, 0.39% hits; also: nearly all actives have a fitted effect of over 55% in size
Target sequence (P10636 561-689 P618L limits assumed): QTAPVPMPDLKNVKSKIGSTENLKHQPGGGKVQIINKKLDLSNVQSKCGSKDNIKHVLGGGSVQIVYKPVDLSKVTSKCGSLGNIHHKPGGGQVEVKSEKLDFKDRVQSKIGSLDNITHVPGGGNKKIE
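Recombinant K18 P301L […], labeled with Alexa 594 at 0.24 uM over 15 uM unlabeled; heparin inducer 20 uM final; 37 C, 6 hr; FP endpoint.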
TRb-SRC2 inh: inhibitors of human thyroid hormone receptor beta-SRC2 interaction; P10828; TRbeta-SRC2 peptide binding, fluorescence polarization; receptor liganded with 1 µM T3; Potency, µM (doses to about 106 µM), hits mostly inhibitors; 280,000 compounds, 0.065% hits; AID 1469; also: nearly all actives have a fitted effect of over 50% in size
Target sequence (P10828 whole entry, looked up): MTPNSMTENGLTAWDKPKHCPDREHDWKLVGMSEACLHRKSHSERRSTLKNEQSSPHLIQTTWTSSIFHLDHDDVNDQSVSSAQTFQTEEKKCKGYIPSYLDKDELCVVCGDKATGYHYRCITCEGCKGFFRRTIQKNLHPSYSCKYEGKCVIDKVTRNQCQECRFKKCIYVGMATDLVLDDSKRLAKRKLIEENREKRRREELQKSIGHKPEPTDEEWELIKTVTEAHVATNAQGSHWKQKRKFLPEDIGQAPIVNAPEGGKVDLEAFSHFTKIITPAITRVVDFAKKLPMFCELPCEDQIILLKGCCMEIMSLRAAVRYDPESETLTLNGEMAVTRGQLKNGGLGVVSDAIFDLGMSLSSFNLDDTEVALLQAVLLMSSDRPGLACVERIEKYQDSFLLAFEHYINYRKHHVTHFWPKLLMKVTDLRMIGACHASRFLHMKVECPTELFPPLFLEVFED
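Binding of a 20-amino-acid Texas Red SRC2 peptide (20 nM) to TRb ligand-binding domain (0.6 uM) with agonist T3 at 1 uM was followed by fluorescence polarization after a 5 hr room-temperature incubation.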
PNC assembly inh: perinucleolar compartment assembly inhibition | PC3M PTB-GFP, PNC prevalence imaging, 16 h; stronger effect = lower value | activity change (PNC), negative = inhibition, % at 10 µM | 140,000 compounds, 3.1% hits;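 active = readout at or below -70, meaning at least 70% loss of cells showing the perinucleolar compartment, a nuclear body marking cancer cells; inconclusive = readout between -30 and a set limit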
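Compounds are pinned in duplicate onto adhered PC3M cells stably expressing GFP-tagged PTB and incubated 16 h at 37 C. Cells are then fixed, nuclei stained with Hoechst, and PNC-positive cells counted.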
Tau ThT inhib: blocks human tau fibril formation measured by thioflavin T; AID 1460; Potency, µM (top dose mostly 57.4 µM), actives largely listed as inhibitors; 270,000 compounds, 2.1% hits; recombinant tau K18 P301L, heparin-induced fibrillization, ThT fluorescence; also: nearly all actives have a fitted effect of over 55% in size
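Aggregation was driven by heparin (20 uM final) acting on recombinant tau […] bearing P301L in 100 mM sodium acetate pH 7; fibrils were detected with Thioflavin T.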
TR SRC2 fluor cs: alters Texas Red total fluorescence, flagging assay interference | TRb/SRC2 Texas Red total fluorescence interference | Potency, µM (highest dose often 106 µM) | 280,000 compounds, 0.29% hits | AID 1479; active = well fitted curve in either direction with a large enough effect; inconclusive = small, poorly fitted or top-dose-only effect
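Human TRβ ligand-binding domain (0.6 uM) and Texas Red SRC2 peptide (20 nM) in Tris buffer with 1 uM T3 and 5% DMSO were incubated with pinned compound for 5 hr at ambient temperature. Total fluorescence was computed as S + 2P (555/632 nm).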
Tau fluor counter: counter-screen for tau fibril formation inhibitors | tau K18 P301L Alexa594 fluorescence, heparin fibrillization | Potency, µM (titrated, usually from 57.7 µM) | 280,000 compounds, 0.93% hits; also: nearly all actives have a fitted effect of over 55% in size
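Human tau K18 P301L (15 uM unlabeled, 0.24 uM Alexa 594-labeled) in 100 mM sodium acetate pH 7 with 20 uM heparin, 6 hr at 37 C. ThT 30 uM added, 1 hr ambient; Alexa 594 FP and total fluorescence read at 555/632 nm.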
Large screens that a line does not name were inactive; [ ] = remark or other dose. Unless noted, calls follow the shape of the dose curve; as a rule, active = well fitted curve in the direction sought with a large enough effect; inconclusive = small, poorly fitted or top-dose-only effect, or another doubt; inactive = no such curve, though single readings can be large; an effect the other way counts as inactive or inconclusive.

COc1cc2c(cc1OC)C(c1ccc(-c3ccc(Cl)c(Cl)c3)o1)=NCC2	PNC assembly inh inconclusive, Tau ThT inhib 11.2µM, Tau fluor counter inconclusive
CCn1c(CSc2nc3ccccc3[nH]2)n[nH]c1=S	PNC assembly inh -122
CCOC(=O)C1CCCN(C(=O)c2cc3nc(-c4ccc5c(c4)OCO5)cc(C(F)(F)F)n3n2)C1 (stereo not given)	none
COc1cc(C)c(/C=C/C(C)=C/C=C/C(C)=C/C(=O)O)c(C)c1C	Tau ThT inhib 25µM, Tau fluor counter inconclusive (no result: PNC assembly inh)
CCC1C/C(=C\c2cccnc2)C(=O)/C(=C/c2cccnc2)C1 (stereo not given)	Tau FP inhib inconclusive, PNC assembly inh -125, Tau ThT inhib 10µM
CCOC(=O)c1sc2nc(CC(=O)OC)nc(NCC(=O)OC)c2c1C	Tau FP inhib inconclusive, PNC assembly inh inconclusive
C=CCNC(=O)/C(C#N)=C\c1cc(Cl)c(O)c(OCC)c1	Tau ThT inhib inconclusive
COc1ccc(-c2n[nH]c(C)c2-c2cnn(-c3ccccc3)c2)c(O)c1C	Tau FP inhib inconclusive, Tau ThT inhib inconclusive, Tau fluor counter 12.6µM[quencher]
Cc1ccn2c(=O)cc(COc3ccc(NC(=O)COc4ccc(C)c(C)c4)cc3)nc2c1	Tau ThT inhib inconclusive (no result: PNC assembly inh)
O=C(CCS(=O)(=O)c1ccc(Br)s1)Nc1cc(C(F)(F)F)cc(C(F)(F)F)c1	Tau FP inhib 20µM, TR SRC2 fluor cs inconclusive, Tau fluor counter inconclusive (no result: PNC assembly inh)
Cc1ccc(-c2nnn(CC(=O)N3CCN(c4ccccc4)CC3)n2)o1	none
COc1cc(C2Nc3ccccc3-c3cc(C)nn32)ccc1O (stereo not given)	none (no result: PNC assembly inh)
O=C(N/N=C/c1cccnc1)c1ccc(Cn2cc([N+](=O)[O-])cn2)o1	none (no result: PNC assembly inh)
CCCCNC(=O)OC1CCS(=O)(=O)C1 (stereo not given)	none
CCn1c(CSCc2ccc(C)cc2)nnc1SCC(=O)NCc1ccccc1	none
CCc1ccc2c(c1)C(c1ccc([N+](=O)[O-])cc1)=NNC(c1ccc(Br)cc1)=N2	Tau ThT inhib inconclusive
O=C(COC(=O)c1cccc([N+](=O)[O-])c1)c1ccc(OCc2ccccc2)cc1	PNC assembly inh -116, Tau ThT inhib inconclusive, Tau fluor counter inconclusive
Cc1ccc(-n2c(SCC(N)=O)nnc2-c2ccccn2)cc1C	none
Cc1cccc(NC(=O)CSc2nnc(-c3ccco3)c(-c3ccco3)n2)c1C	Tau FP inhib 13µM, Tau ThT inhib 7.9µM, TR SRC2 fluor cs inconclusive, Tau fluor counter inconclusive
CN1CCN(c2ncnc3c2[nH]c2ccc(F)cc23)CC1	none
COc1ccc(C)cc1NC(=O)Nc1ccccc1	Tau fluor counter inconclusive
COc1cc([N+](=O)[O-])ccc1NC(=O)CC1SC(=Nc2ccc(F)cc2)N(CCC2=CCCCC2)C1=O (stereo not given)	PNC assembly inh inconclusive, Tau fluor counter inconclusive
COc1ccc(CCn2c(SCC(=O)Nc3cc(C)on3)nc3ccsc3c2=O)cc1OC	PNC assembly inh inconclusive
CCOC(=O)C1Cn2c(nc3c(c2=O)C2(CCCC2)Cc2ccccc2-3)S1 (stereo not given)	PNC assembly inh -103, Tau ThT inhib inconclusive
COC(=O)c1ccc(CSc2nc3c(c(=O)n2-c2ccc(Br)cc2)SCC3)o1	none
COc1cc(-c2nc(Cn3nnc(C(=O)Nc4ccccc4)c3C)c(C)o2)cc(OC)c1OC	Tau ThT inhib inconclusive (no result: PNC assembly inh)
COc1ccc(NC(=O)Cn2c(SCc3cc(C)ccc3C)nc3ccncc32)c(OC)c1OC	Tau ThT inhib inconclusive, Tau fluor counter 8.9µM[quencher] (no result: PNC assembly inh)
CC(=O)NC/C(C)=N\Nc1ccc([N+](=O)[O-])cc1	Tau ThT inhib 16µM (no result: PNC assembly inh)
COc1cc2c(cc1NC(=O)Nc1ccccc1)oc1ccccc12	PNC assembly inh inconclusive, Tau fluor counter 7.1µM[quencher]
CCc1ccc(NS(=O)(=O)c2ccc3[nH]cc(C(=O)N(C)Cc4ccco4)c(=O)c3c2)cc1	PNC assembly inh -114, Tau fluor counter inconclusive
Cc1c(-c2cccc(NC(=O)c3ccc(F)c(F)c3)c2)nc2ncccn12	Tau ThT inhib inconclusive (no result: PNC assembly inh)
CCN(CC)C(=O)CSc1nc2ncc(Br)cc2[nH]1	PNC assembly inh inconclusive
C=CCN1C(=O)C2(/C(=C(\O)c3ccc4c(c3)OCCO4)C(=O)C(=O)N2CCCOC)c2ccccc21 (stereo not given)	PNC assembly inh -96.4
CCn1c(CSCc2ccccc2)n[nH]c1=S	none (no result: PNC assembly inh)
COc1cc2c(cc1OC)C1=C(C#N)CCC(=O)N1CC2	PNC assembly inh -100
Cc1nn(-c2cc(N3CCCCC3)ccc2N)c(=O)c2ccccc12	PNC assembly inh -119, Tau ThT inhib inconclusive
CC1CCC(C(C)C)C(OP(=O)(c2ccc(N(C)C)cc2)C(O)c2cccnc2)C1 (stereo not given)	PNC assembly inh -114
Cc1ccc(CN2CC34C=CC(O3)C(C(=O)NCc3ccco3)C4C2=O)cc1 (stereo not given)	PNC assembly inh inconclusive
O=C(Nc1ccc2c(c1)OCO2)C1CCCN1C(=O)OCc1ccccc1 (stereo not given)	PNC assembly inh -127
CC(C)=CCc1c2c(c3occ(-c4ccc(O)cc4)c(=O)c3c1O)C=CC(C)(C)O2	Tau FP inhib 22.4µM, Tau ThT inhib inconclusive, Tau fluor counter 3.16µM[quencher] (no result: PNC assembly inh)
Cc1sc2c(c1C)C(=O)NC(c1cccc(O)c1)N2 (stereo not given)	Tau ThT inhib inconclusive
CCN1C(=O)/C(=C2/C=CC=CN2C)SC1=S	Tau ThT inhib inconclusive
NC(=S)N=Nc1c(O)[nH]c2ccccc12	Tau ThT inhib inconclusive
COc1ccc(C(=O)N2N=C(c3ccccc3)CC2(O)C(F)(F)F)cc1 (stereo not given)	none (no result: PNC assembly inh)
COc1ccc(CN(C(=O)CNC(=O)c2ccco2)C(C(=O)NC2CCCC2)c2ccco2)cc1 (stereo not given)	PNC assembly inh inconclusive
C/C=C/C(=O)OCC(=O)Nc1cccc(F)c1	none (no result: PNC assembly inh)
Cc1ccc2nc(/C(C#N)=C\c3ccc(Oc4ccc([N+](=O)[O-])cn4)cc3)[nH]c2c1	Tau ThT inhib 5µM, Tau fluor counter inconclusive
COc1ccc(OC)c(NC(=O)Nc2ccc(Cl)cc2)c1	PNC assembly inh inconclusive, Tau ThT inhib inconclusive, Tau fluor counter 14µM[quencher]
Cc1[nH]c2c(C)cccc2c1CCNC(=O)c1ccc2c(c1[N+](=O)[O-])C(=O)c1ccccc1C2=O	PNC assembly inh inconclusive, Tau ThT inhib inconclusive, Tau fluor counter 7.9µM[quencher]
COc1cccc(/C=C/C(=O)c2cccc([N+](=O)[O-])c2)c1	Tau FP inhib inconclusive, Tau ThT inhib inconclusive, Tau fluor counter inconclusive (no result: PNC assembly inh)
C=CCNC(=O)c1ccccc1NC(=O)c1ccccc1C	PNC assembly inh -100
COCC(=O)Nc1nc(-c2ccc([N+](=O)[O-])cc2)cs1	Tau ThT inhib inconclusive (no result: PNC assembly inh)
CCOc1nc(-c2ccccc2)ccc1-c1noc(-c2ccco2)n1	PNC assembly inh -100
Cc1[nH]c2ccccc2c1N=Nc1cc(C(=O)O)cc(C(=O)O)c1	Tau ThT inhib inconclusive (no result: PNC assembly inh)
Nc1ccc(-c2nc3ccccc3[nH]2)cc1	Tau ThT inhib inconclusive

Screening data as filed in PubChem BioAssay.
